Compounds without any hit were thinned out: in the full panel of roughly 79,000, 15% have a hit. Values without a mark were called inactive. Activity calls are given as the source filed them. Rule as the data show it: active = growth inhibition above about 70%; inactive = the rest.
Experiments:
[1] = NCI Yeast Anticancer Drug Screen. Data for the rad50 strain (AID 155);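 also: 0% = growth of vehicle-only cultures of the same strain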; conditions: S. cerevisiae rad50 strain growth inhibition; at 50.0 µM; stronger effect = higher value
Method in brief: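 Compounds were tested on a yeast strain with an engineered DNA damage repair alteration; the reported value is growth inhibition normalised to vehicle treatment.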

[2] = NCI Yeast Anticancer Drug Screen. Data for the mec2-1 strain (AID 157); conditions: S. cerevisiae mec2-1 strain, at 50.0 µM, stronger effect = higher value
Method in brief: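 Growth inhibition is read against vehicle-treated controls after compound exposure of the mec2-1 yeast strain, which is defective in DNA damage repair or cell cycle control.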

[3] = NCI Yeast Anticancer Drug Screen. Data for the sgs1 mgt1 strain (AID 161);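 also: 0% = growth of cultures given vehicle only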; conditions: S. cerevisiae sgs1 mgt1 strain, at 50.0 µM, stronger effect = higher value
Method in brief: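 Yeast cells carrying a defined DNA-repair defect were exposed to test compounds. Growth inhibition was measured relative to vehicle-treated controls.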

[4] = NCI Yeast Anticancer Drug Screen. Data for the cln2 rad14 strain (AID 165);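 also: 0% = growth equal to vehicle treated cultures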; conditions: S. cerevisiae cln2 rad14 strain, at 50.0 µM, stronger effect = higher value
Method in brief: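 Growth inhibition, relative to vehicle-treated controls, is the read-out. The test organism is a yeast strain with defined genetic alterations, cln2 rad14.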

[5] = NCI Yeast Anticancer Drug Screen. Data for the mlh1 rad18 strain (AID 175); conditions: S. cerevisiae mlh1 rad18 strain growth inhibition; at 50.0 µM; stronger effect = higher value
Method in brief: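 Cells of a genetically altered yeast strain, deficient in DNA damage repair, were treated with compound. Their growth was then compared with that of vehicle-treated cultures to give inhibition.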

[6] = NCI Yeast Anticancer Drug Screen. Data for the bub3 strain (AID 167); conditions: S. cerevisiae bub3 mutant strain, at 50.0 µM, stronger effect = higher value
Method in brief: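 Growth of a checkpoint-deficient yeast mutant is measured after compound exposure. Values represent inhibition relative to vehicle.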

Compound: Clc1ccc(/C=C/c2ccccn2)cc1
- growth inhibition [1]: 21.1%
- growth inhibition [2]: 2.05%
- growth inhibition [3]: 9.3%
- growth inhibition [4]: -16.2%
- growth inhibition [5]: 28.4%

Compound: C(=C\c1ccncc1)/c1ccncc1
- growth inhibition [1]: 27.9%
- growth inhibition [2]: -7.2%
- growth inhibition [3]: 6.45%
- growth inhibition [4]: -0.55%
- growth inhibition [5]: 23.6%

Compound: C=CC(C)(C)n1cc(C2=C(O)C(=O)C(c3cn(C(C)(C)C=C)c4ccccc34)=C(O)C2=O)c2ccccc21
- growth inhibition [1]: -1.6%
- growth inhibition [2]: -26.6%
- growth inhibition [3]: -2.3%
- growth inhibition [4]: 4.7%
- growth inhibition [6]: -18.8%
- growth inhibition [5]: -13.4%

Compound: CC(=O)C[n+]1ccc(C)cc1Sc1ccccc1C
- growth inhibition [1]: 8.4%
- growth inhibition [2]: -18.1%
- growth inhibition [3]: 6.85%
- growth inhibition [4]: 4.4%
- growth inhibition [5]: 33.8%

Compound: CNc1ccccc1C(N)=O
- growth inhibition [1]: -21.5%
- growth inhibition [2]: -28.6%
- growth inhibition [3]: -10.3%
- growth inhibition [4]: 11.7%
- growth inhibition [5]: -6.5%

Compound: Cc1cc2c(C(C)C)c(O)c(O)c(C=Nc3ccccc3[N+](=O)[O-])c2c(O)c1-c1c(C)cc2c(C(C)C)c(O)c(O)c(C=Nc3ccccc3[N+](=O)[O-])c2c1O
- growth inhibition [1]: -13.9%
- growth inhibition [2]: -19.6%
- growth inhibition [3]: -19.6%
- growth inhibition [4]: -21.8%
- growth inhibition [5]: -2.3%

Compound: COc1nc2ccccc2s1
- growth inhibition [1]: 18.6%
- growth inhibition [2]: -15.2%
- growth inhibition [3]: 13.1%
- growth inhibition [4]: 10.9%
- growth inhibition [5]: 22.4%

Compound: Cn1c(=O)c2nc3c(=O)n(C)c(=O)n(C)c3nc2n(C)c1=O
- growth inhibition [1]: -8%
- growth inhibition [2]: -11.2%
- growth inhibition [3]: -17.2%
- growth inhibition [4]: -6.9%
- growth inhibition [5]: -2.25%

Compound: CC1CC2C3CCC4=CC(=O)CCC4(C)C3CCC2(C)C1(O)C(=O)CO (stereo unspecified)
- growth inhibition [1]: 2%
- growth inhibition [2]: -0.8%
- growth inhibition [3]: 9.1%
- growth inhibition [4]: -44%
- growth inhibition [6]: -14.3%
- growth inhibition [5]: -0.55%

Compound: O=C(O)c1ccc([N+](=O)[O-])cc1S(=O)(=O)O
- growth inhibition [1]: -21.6%
- growth inhibition [2]: -6.8%
- growth inhibition [3]: -24.3%
- growth inhibition [4]: -22.9%
- growth inhibition [5]: -4.55%

Compound: OC(CCN1CCCCC1)(c1ccccc1)c1ccccc1
- growth inhibition [1]: -29.6%
- growth inhibition [2]: -21.9%
- growth inhibition [3]: -41.5%
- growth inhibition [4]: 16.4%
- growth inhibition [5]: -18.4%

Compound: CCOC(=O)/C(O)=C(\C=N\C(=S)Nc1ccc(Cl)c(Cl)c1)C(=O)OCC
- growth inhibition [1]: 43.6%
- growth inhibition [2]: 11.2%
- growth inhibition [3]: 38.5%
- growth inhibition [4]: 6.65%
- growth inhibition [6]: 49.5%
- growth inhibition [5]: 50.6%

Compound: CC(=O)CSc1ncnc2nc[nH]c12
- growth inhibition [1]: 0.1%
- growth inhibition [2]: 2.8%
- growth inhibition [3]: -0.5%
- growth inhibition [4]: -5.5%
- growth inhibition [6]: 5.85%
- growth inhibition [5]: -5.3%

Compound: Nc1ccccc1SC1CC(=O)N(c2ccc(Cl)c(Cl)c2)C1=O (stereo unspecified)
- growth inhibition [4]: -15.9%

Compound: NC(=O)NCCO
- growth inhibition [4]: -18.6%

Compound: CCOC(=O)Nc1nccs1
- growth inhibition [1]: -13.7%
- growth inhibition [2]: 7.9%
- growth inhibition [4]: -37%
- growth inhibition [6]: -2.6%
- growth inhibition [5]: -4.6%

Compound: C=CCC(OC(C)=O)c1ccc(OC)c(OC)c1 (stereo unspecified)
- growth inhibition [1]: 11.3%
- growth inhibition [2]: 1.35%
- growth inhibition [4]: -13.9%
- growth inhibition [6]: 8.7%
- growth inhibition [5]: 9.5%

Compound: O=c1cc(Cl)nc2ccccn12
- growth inhibition [1]: 18.6%
- growth inhibition [2]: -1.1%
- growth inhibition [4]: -52.3%
- growth inhibition [6]: -3.85%
- growth inhibition [5]: 4.5%

Compound: c1ccc(Oc2c3ccccc3nc3ccccc23)cc1
- growth inhibition [1]: 2.75%
- growth inhibition [2]: -18.4%
- growth inhibition [4]: 4.25%
- growth inhibition [6]: -5.7%
- growth inhibition [5]: 87.9% (active)

Compound: BrCc1cccc(C[P+](c2ccccc2)(c2ccccc2)c2ccccc2)c1
- growth inhibition [1]: 66%
- growth inhibition [2]: 41.9%
- growth inhibition [4]: 28.2%
- growth inhibition [6]: 38.5%
- growth inhibition [5]: 41%

Compound: CCCCn1cnc2c(=O)[nH]cnc21
- growth inhibition [1]: 3.2%
- growth inhibition [2]: 2.25%
- growth inhibition [4]: -14.8%
- growth inhibition [6]: 8.95%
- growth inhibition [5]: 2.3%

Compound: Nc1ncnc(Nc2ccccc2)n1
- growth inhibition [1]: -6.05%
- growth inhibition [2]: -28.1%
- growth inhibition [4]: 15.1%
- growth inhibition [5]: 7.1%

Compound: C/C(O)=C(/C=N\C(=S)Nc1ccc(S(=O)(=O)Nc2nccs2)cc1)C(=O)Nc1ccccc1C
- growth inhibition [1]: -14.3%
- growth inhibition [2]: 8.1%
- growth inhibition [4]: 32.8%
- growth inhibition [6]: 7.65%
- growth inhibition [5]: -18.8%

Compound: CCOC(=N)CC(=O)Nc1cccc(C)c1Cl
- growth inhibition [1]: -2.85%
- growth inhibition [2]: -14.1%
- growth inhibition [4]: 18.6%
- growth inhibition [6]: 8.5%
- growth inhibition [5]: -3.3%

Compound: C/C(=N\Nc1ccc([N+](=O)[O-])cc1[N+](=O)[O-])c1ccc(Br)cc1
- growth inhibition [1]: -8.7%
- growth inhibition [2]: -2.2%
- growth inhibition [4]: -12.8%
- growth inhibition [6]: 8.7%
- growth inhibition [5]: 3.05%

Compound: O=C(O)Cc1ccccn1
- growth inhibition [1]: -29.4%
- growth inhibition [2]: -49.1%
- growth inhibition [6]: -28.8%
- growth inhibition [5]: -2.25%

Compound: c1ccc2c(NCCCN3CCN(CCCNc4c5ccccc5nc5ccccc45)CC3)c3ccccc3nc2c1
- growth inhibition [1]: 23.9%
- growth inhibition [2]: 4.6%
- growth inhibition [4]: -0.25%
- growth inhibition [6]: 22.2%
- growth inhibition [5]: 14.9%

Compound: CC(C)(C)CC1(C)NC(=O)NC1=O (stereo unspecified)
- growth inhibition [1]: -7.3%
- growth inhibition [2]: 8.25%
- growth inhibition [4]: -58.2%
- growth inhibition [6]: 7.25%
- growth inhibition [5]: 8.45%

Compound: O=C(OC1CCCC1)c1ccccc1Cl
- growth inhibition [1]: 23.9%
- growth inhibition [2]: 8.75%
- growth inhibition [4]: -21.7%
- growth inhibition [6]: -2.3%
- growth inhibition [5]: 23.2%

Compound: C#CC(O)c1ccccc1 (stereo unspecified)
- growth inhibition [1]: -2.4%
- growth inhibition [2]: -15.3%
- growth inhibition [4]: -11.6%
- growth inhibition [6]: 0.9%
- growth inhibition [5]: -0.65%

Compound: CC(CC(CCC(=O)O)(c1ccccc1)c1ccccc1)N(C)C (stereo unspecified)
- growth inhibition [1]: 19.6%
- growth inhibition [2]: -4.7%
- growth inhibition [4]: -0.1%
- growth inhibition [6]: 7.95%
- growth inhibition [5]: 13.4%

Compound: O=C(O)CCCCCNC(=O)OCc1ccccc1
- growth inhibition [1]: 17.7%
- growth inhibition [2]: -41.9%
- growth inhibition [4]: 29.9%
- growth inhibition [6]: 3.25%
- growth inhibition [5]: 9.3%

Compound: COC(=O)C1=C(C)C(=O)CC1
- growth inhibition [1]: 16.7%
- growth inhibition [2]: -1.5%
- growth inhibition [4]: -11.9%
- growth inhibition [5]: 14.2%

Compound: CCN(CC)c1ccc2nc3ccc(N=Nc4ccc(N(C)C)cc4)cc3[n+](-c3ccccc3)c2c1
- growth inhibition [1]: 42.5%
- growth inhibition [2]: 52.5%
- growth inhibition [4]: 54.9%
- growth inhibition [6]: 39.5%
- growth inhibition [5]: 38.9%

Compound: OCc1cccnc1
- growth inhibition [1]: -6.3%
- growth inhibition [2]: -36.9%
- growth inhibition [6]: -18.5%
- growth inhibition [5]: 5.75%

Compound: CCC(=O)C1C(=O)c2ccccc2C1=O
- growth inhibition [1]: 20.9%
- growth inhibition [2]: -12.6%
- growth inhibition [4]: -13.8%
- growth inhibition [6]: 6.1%
- growth inhibition [5]: 20.4%

Compound: CCCc1cccc(CCC)c1NC(=O)Nc1cc(Cl)cc(Cl)c1
- growth inhibition [1]: 37.5%
- growth inhibition [3]: 47.5%
- growth inhibition [4]: 37%
- growth inhibition [6]: 44%
- growth inhibition [5]: 23.6%

Compound: Cn1c2ccccc2c2nnc(NCCCCO)nc21
- growth inhibition [1]: 10.4%
- growth inhibition [2]: 18.3%
- growth inhibition [4]: 24.8%
- growth inhibition [6]: 19.6%
- growth inhibition [5]: 41.2%

Compound: O=c1n(CC2CO2)c(=O)n(CC2CO2)n1CC1CO1 (stereo unspecified)
- growth inhibition [1]: 16.9%
- growth inhibition [2]: -5.75%
- growth inhibition [3]: 1.05%
- growth inhibition [5]: -8.8%

Compound: NNC(=O)c1ccccc1N
- growth inhibition [1]: -1.8%
- growth inhibition [2]: 4.35%
- growth inhibition [4]: -11.2%
- growth inhibition [6]: -2%
- growth inhibition [5]: -1.55%

Compound: Nc1nc(N)nc(N2CCCCC2)n1
- growth inhibition [1]: -23.3%
- growth inhibition [2]: -5.75%
- growth inhibition [4]: -41.2%
- growth inhibition [6]: -4.25%
- growth inhibition [5]: -19.9%

Compound: CC(=O)Nc1ncc(S(=O)(=O)c2ccc([N+](=O)[O-])cc2)s1
- growth inhibition [1]: -28.1%
- growth inhibition [2]: -57.5%
- growth inhibition [4]: -7.55%
- growth inhibition [6]: -41.2%
- growth inhibition [5]: -32.1%

Compound: O=C(Oc1ccccc1Cl)c1ccc(Cl)cc1Cl
- growth inhibition [1]: 2.2%
- growth inhibition [2]: 33.4%
- growth inhibition [4]: -49.4%
- growth inhibition [6]: 43.2%
- growth inhibition [5]: 48.3%

Compound: Clc1ccc(C(SCc2ccccc2)SCc2ccccc2)cc1
- growth inhibition [1]: -41.4%
- growth inhibition [2]: -46.8%
- growth inhibition [4]: -17.6%
- growth inhibition [6]: -10%
- growth inhibition [5]: -20.1%

Compound: O=C(NCc1ccccc1)c1cccc([N+](=O)[O-])c1
- growth inhibition [1]: 5.05%
- growth inhibition [2]: 18.1%
- growth inhibition [4]: -47%
- growth inhibition [6]: 22.9%
- growth inhibition [5]: 15.6%

From PubChem BioAssay (NCI)
